HIF-2a block – inhibitors of HIF-2a; 786-0 RCC cells HIF-2a reporter, luciferase luminescence, overnight; 360,000 tested, 0.72% active; inhibition, % at 18.8 µM;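 active = inhibition of the luminescence signal of 40% or more relative to plate controls, in a single-dose primary screen at 18.75 µM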
TWEAK Fn14 block – TWEAK-Fn14 signaling inhibition; TWEAK-stimulated Fn14 reporter cells, luciferase luminescence, 8 h; inhibition, % at 10 µM; 360,000 tested, 2% active; AID 1159606; in the data active = inhibition above about 50%
TROY signal inh – TROY signaling inhibition; inhibition, % at 10 µM; 360,000 tested, 0.98% active; AID 1347056; Q293 LMP1-TROYcd NF-kB luciferase reporter, 4 h;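 active = compounds whose plate-normalised and pattern-corrected inhibition of the luciferase reporter signal at the single screening dose is 50% or more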
Peg3 prom inh – reduces Peg3 promoter-driven luciferase expression in HeLa; HeLa PEG-Prom luciferase reporter, luminescence, overnight; inhibition, % at 20 µM; 360,000 tested, 1.7% active; AID 588405;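 active = inhibition of at least 50% at 20 µM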
CF NFkB block – blocks PAF-induced NF-kB reporter in cystic fibrosis cells. KKLEB NF-kB-GFP reporter, GFP fluorescence overnight. inhibition, % at 5 µM. AID 588850. 360,000 tested, 0.86% active;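 active = at least 50% inhibition at 5 µM, scaled per plate between neutral and stimulator controls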;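 also: PAF is a Pseudomonas aeruginosa culture filtrate used as stimulus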
KKLEB cytotox – CF airway cell cytotoxicity counter-screen | KKLEB CF airway cells viability, ATPlite luminescence, overnight; active compounds read low; cells stimulated with P. aeruginosa culture filtrate | activity change (cytotoxicity), % at 5 µM | 360,000 tested, 0.36% active | AID 602141;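 active = corrected activity change at or below -50% at 5 µM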
Of the large screens only hits and unclear results are named; the others gave an inactive call; ! = not active in a repeat. Compounds with a hit are over-represented: about 4% of the library has one in this group of screens.

Oc1ccc(Nc2nc(-c3ccccc3)nc3ccccc23)cc1	none
O=C(c1ccc2c(c1)OCCO2)C1CCN(S(=O)(=O)c2ccc(F)cc2)CC1	Peg3 prom inh 55.0
CC(=O)CSc1nc(N)c(C#N)c(-c2cccs2)c1C#N	TWEAK Fn14 block 52
COc1cc2c(c(OC)c1OC)-c1ccc(OC)c(=O)cc1[C@@H](NC(C)=O)CC2	none
COC(=O)c1ccccc1S(=O)(=O)N1CCC(C(=O)OCC(=O)NC2CCCCC2C)CC1 (configuration not stated)	none
CC(C)(C)CNC(CO)C12CC3CC(CC(C3)C1)C2 (configuration not stated)	none
O=C(COc1ccccc1[N+](=O)[O-])Nc1ccc2oc(=O)ccc2c1	none
CCCCCCCCN1C(=O)[C@H](CC(=O)NCCCC)C[C@@]2(C(=O)OCC)CCCC=C12	none (no result: Peg3 prom inh, CF NFkB block, KKLEB cytotox)
CC(C)(CN1CCNCC1)NS(=O)(=O)c1ccc(Cl)cc1	none
Cc1ccc2oc(C(=O)N3CCN(c4cccc(C)n4)CC3)c(C)c2c1	TWEAK Fn14 block 69.3
CC(C)N1C(=O)/C(=C\c2nc3ccccc3c(=O)[nH]2)c2ccccc21	TWEAK Fn14 block 68, Peg3 prom inh 61
COc1ccc(-c2coc3cc(OC)ccc3c2=O)cc1	none
Cn1ccc2c(-c3cccc(C=O)c3F)cc3c(c21)C1CCC3C1 (configuration not stated)	TWEAK Fn14 block 51, TROY signal inh 55
CC(C)C(=O)Nc1nnc(CSCc2ccccc2F)s1	none
COc1ccc2cc3c(N)nn(C(=O)Cc4ccc(Cl)cc4)c3nc2c1	none
Cc1cccc(N2CCN(C(=O)C3(S(=O)(=O)c4ccc(Cl)cc4)CC3)CC2)c1C	none
COc1ccccc1-c1nnc(NC(=O)c2ccc3c(c2)OCO3)s1	CF NFkB block 59, KKLEB cytotox -56
O=C(NCC1CCCN(Cc2ccc3c(c2)OCCO3)C1)c1ccc2c(c1)OCO2 (configuration not stated)	none
CCOC(=O)c1c(NC(=O)CSc2ncccn2)sc2c1CCN(Cc1ccccc1)C2	none
CCNC(=S)Nc1ccc2c(c1)c(=O)n(C)n2Cc1cccc(C(F)(F)F)c1	none
O=C(c1ccccc1)n1c(=S)nc2ccccn21	TWEAK Fn14 block 82, TROY signal inh 60
O=C(Nc1ncccc1O)c1ccc2c(c1)OCCO2	none
NC(=O)c1c(NC(=O)c2ccccc2)sc2c1CCc1ccccc1-2	TWEAK Fn14 block 56.1
O=C(NCc1cccnc1)c1noc2c1CCCCC2	none
NC(Cc1ccc(C(F)(F)F)cc1)c1csc(Nc2cc(Oc3ccccc3)ncn2)n1 (configuration not stated)	Peg3 prom inh 105.6, CF NFkB block 90.6, KKLEB cytotox -93.8
CCOC(=O)Nc1ccc2c(c1)C(=NNC(N)=S)c1ccccc1-2	Peg3 prom inh 70.7
O=C(NCc1ccc(F)cc1)c1cccc2c1C(=O)c1ccc(N3CCC(Cc4ccccc4)CC3)cc1S2(=O)=O	none
COc1cccc(CNc2ncnc3ccc(-c4c(C)noc4C)cc23)c1	TWEAK Fn14 block 79
O=C(CCCOc1ccccc1)N1CCN(c2ccccn2)CC1	TWEAK Fn14 block 70
O=C(CSc1nc2ccccc2c(=O)n1-c1ccccc1)N1CCc2ccccc2C1	none
COc1cccc(-c2nc(-c3ccccn3)no2)c1OC	none
CC(C)(C)OC(=O)NCCCCCNC(=O)c1[nH]cnc1C(=O)N[C@@H](CCCCNC(=O)OC(C)(C)C)C(=O)OC(C)(C)C	none
CCN(CC)CCCNC(=O)c1cc(-c2ccccc2)c(N2CCCCC2)s1	Peg3 prom inh 97
O=C1Cc2cc(NS(=O)(=O)c3ccc([N+](=O)[O-])cc3)cc3c2N1CCC3	none
Cc1ccccc1Nc1c(-c2ccccn2)nc2c(C)cccn12	none
O=C(Nc1ccccc1C(=O)N1CCCCC1)c1cccc(S(=O)(=O)N2CCOCC2)c1	TWEAK Fn14 block 60 (no result: TROY signal inh)
c1ccc(CNc2nc(Oc3ccncc3)c3sccc3n2)cc1	TWEAK Fn14 block 99
CCN1CCN(C(=O)C(=O)c2cn(CC(=O)N(CC)CC)c3ccccc23)CC1	Peg3 prom inh 63
C=CCn1c(NC(=O)c2ccccc2Cl)c(C#N)c2nc3ccccc3nc21	TROY signal inh 66
CCN1CCN(Cc2ccc(NC(=O)c3cc(NC(=O)N4CCNC4=O)cc(OC)c3)cc2C(F)(F)F)CC1	Peg3 prom inh 97.0!
O=c1c(Br)c(N2CCCC2)cnn1-c1ccccc1	none
CC(=NNC(=S)N1CC2CCC(CC2)C1)c1ccncn1	Peg3 prom inh 99.7
CCCC(=O)NCC(c1cccs1)S(=O)(=O)c1ccc(C)cc1 (configuration not stated)	none
NC(N)=Nc1ccc(C=C2C=Cc3ccccc32)cc1	Peg3 prom inh 104
CCC(C(=O)Nc1ccc2c(c1)OCCO2)n1c(=O)[nH]c2ccccc2c1=O (configuration not stated)	TWEAK Fn14 block 76, TROY signal inh 60
Cc1csc(NC(=O)c2cnc3ccccc3n2)n1	TWEAK Fn14 block 52.2
Nc1nonc1C(=O)N/N=C/c1cc2c(cc1Br)OCO2	none
CC(=O)Oc1ccc2occ(-c3ccccc3)c2c1	TWEAK Fn14 block 54
O=[N+]([O-])c1ccc(-[n+]2ccc3ccccc3c2)c([N+](=O)[O-])c1	TWEAK Fn14 block 57, Peg3 prom inh 96, CF NFkB block 82, KKLEB cytotox -81
Cc1ccc(SCCNCc2ccco2)cc1	none
C/C(=N\NC(=O)c1ccc(F)cc1)c1cccc(NC(=O)c2ccco2)c1	none
COc1ccc(N=C(C)C2C(=O)c3ccccc3C2=O)cc1	TWEAK Fn14 block 64
CC/C(=N/Nc1cccc(Cl)c1)c1cnnc(SC)n1	none
O=C(/C=C/c1ccccc1)NNC(=O)c1cccc(Cl)c1	none
O=[N+]([O-])c1ccc(S(=O)Cc2ccccc2)c([N+](=O)[O-])c1 (configuration not stated)	HIF-2a block 93.0, TROY signal inh 74.2, Peg3 prom inh 96.1, CF NFkB block 85.5
Cn1cccc1Cc1nnc(SCC(=O)N2CCc3ccccc32)n1-c1ccc(F)cc1	TWEAK Fn14 block 57.0
Cc1cc(C(=O)C(C)OC(=O)c2ccc(NC(=O)CC#N)cc2)c(C)n1-c1ccccc1 (configuration not stated)	TWEAK Fn14 block 64
CCN(CC)CCNc1ncnc2c1sc1nc(N3CCOCC3)c3c(c12)CCCC3	Peg3 prom inh 100
Cn1c(=O)c2c(nc(NCc3ccco3)n2C/C=C/c2ccccc2)n(C)c1=O	TWEAK Fn14 block 55.4

Screening results deposited in PubChem by Sanford-Burnham Center for Chemical Genomics.
